# ADAM17 inh: inhibits human ADAM17; 370,000 compounds, 0.83% hits; recombinant ADAM17, EDANS/DABCYL FRET peptide cleavage; inhibition, % at 6.95 µM; P78536; AID 720648;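 active = inhibition above the mean of compounds lying between control limits plus 3 SD, set per campaign, cut at about 8.5% in these data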;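 note: 0% = DMSO-only wells as the low control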
# ADAM10 inh: ADAM10 inhibition, QFRET primary screen; O14672; recombinant ADAM10, EDANS/DABCYL FRET peptide cleavage, 3 h; inhibition, % at 7 µM; 370,000 compounds, 0.62% hits; AID 720582;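 active = inhibition above a per-campaign cutoff equal to the mean of compounds falling between control-based bounds plus 3 SD, cut at about 20% in these data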;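 note: 0% = DMSO wells while the 100% control is not disclosed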
# Target sequence (O14672 214-748 limits assumed): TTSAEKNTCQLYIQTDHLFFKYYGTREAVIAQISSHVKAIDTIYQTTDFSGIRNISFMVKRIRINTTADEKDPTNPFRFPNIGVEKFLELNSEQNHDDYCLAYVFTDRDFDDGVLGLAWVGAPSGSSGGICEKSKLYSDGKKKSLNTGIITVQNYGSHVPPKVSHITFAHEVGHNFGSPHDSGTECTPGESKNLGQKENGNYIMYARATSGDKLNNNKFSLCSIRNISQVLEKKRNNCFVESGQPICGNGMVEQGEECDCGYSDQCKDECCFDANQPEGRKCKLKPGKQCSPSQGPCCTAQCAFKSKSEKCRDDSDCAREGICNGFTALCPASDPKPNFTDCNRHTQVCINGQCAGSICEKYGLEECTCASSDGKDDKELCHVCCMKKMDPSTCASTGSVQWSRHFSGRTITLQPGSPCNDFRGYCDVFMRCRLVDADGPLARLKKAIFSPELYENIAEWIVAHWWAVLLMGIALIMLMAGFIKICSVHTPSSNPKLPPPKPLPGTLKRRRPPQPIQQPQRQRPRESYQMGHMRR
# KLK7 zymogen act: activators of human kallikrein-7 zymogen; AID 652039; purified proKLK7, EDANS-DABCYL substrate fluorescence; 100% is mature enzyme control, 0% vehicle; 370,000 compounds, 0.9% hits; activation, % at 7 µM;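 active = activation above the mean of all tested compounds plus 3 SD, computed per campaign excluding outliers beyond control limits, cut at about 13% in these data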
# FAS TE block: FAS thioesterase (human) inhibition; P49327; recombinant FAS-TE, OMFH fluorogenic substrate, fluorescence endpoint; inhibition, % at 15 µM; 360,000 compounds, 0.67% hits;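 active = compounds whose normalised, plate-corrected inhibition of enzyme fluorescence in the single-dose primary screen is 50% or more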;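 note: 0% = DMSO with enzyme and 100% = substrate without enzyme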
# NR3A LBD binder: modulates the human NR3A ligand-binding domain; NR3A LBD differential scanning fluorimetry, Tm shift; 0% = protein alone, 100% = glycine-bound protein; Tm shift relative to glycine control, % at 25 µM; 340,000 compounds, 2.5% hits;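 active = melting temperature shift of at least 10% of the positive control shift, at one fixed dose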
# ADAM10 ctr: counter-screen for ADAM17 exosite inhibitors: inhibitors of human ADAM10 | AID 743256 | 2,900 compounds, 47% hits | recombinant ADAM10, EDANS/DABCYL FRET peptide cleavage, 3 h | shares compounds with ADAM17 inh | inhibition, % at 6.95 µM;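 active = mean inhibition over the triplicate runs exceeds the activity threshold set in the earlier primary screen, cut at about 20% in these data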;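 note: 0% = DMSO wells and 100% = marimastat wells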
# ADAM17 confirm: human ADAM17 inhibition, confirmation; AID 743257; shares compounds with ADAM17 inh; 2,900 compounds, 65% hits; inhibition, % at 6.95 µM; recombinant ADAM17, EDANS/DABCYL QFRET peptide cleavage;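 active = mean inhibition across replicates above the hit cutoff set in the primary screen, cut at about 8.5% in these data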;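 note: 0% = DMSO wells and 100% = marimastat wells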
# Numbers without * were called inactive; / = not tested or not shown. Only some compounds are listed: those with a hit (about 4.6% of all), similar ones and a draw of the others.
SMILES,ADAM17 inh,ADAM10 inh,KLK7 zymogen act,FAS TE block,NR3A LBD binder,ADAM10 ctr,ADAM17 confirm
Cc1nn(Cc2noc(C(=O)NCc3ccccn3)n2)c(C)c1Br,9.6*,9,0,-7,0,-2,1
CCOc1ccc(-n2c(SCC(=O)Nc3ccc(S(=O)(=O)Nc4cc(C)nc(C)n4)cc3)nnc2-c2cccc(C)c2)cc1,3,5,0,/,/,/,/
C[C@@H](NC(=O)c1nc[nH]c1C(=O)N[C@@H](Cc1ccccc1)C(=O)OC(C)(C)C)c1ccccc1,10*,19,0,20,-9,33*,14*
COc1ccc(-c2csc(NC(=O)CSCC(=O)Nc3cc(C)on3)n2)c(OC)c1,-2,-3,0,-2,1,/,/
Cn1c(=O)c2c(ncn2CC(=O)Nc2nc(-c3ccc(F)c(F)c3)cs2)n(C)c1=O,8.8*,2,0,3,2,-6,0
Cc1ccccc1OCc1nnc(SCC(=O)Nc2ccc3nc(SCC(=O)Nc4ccccc4)sc3c2)n1C,11*,12,0,-6,17*,-43,-8
O=C(CCNS(=O)(=O)c1ccccc1C(F)(F)F)N1CCN(C(c2ccccc2)c2ccccc2)CC1,8.9*,9,0,28,-6,30*,18*
CCNC(=S)N(CCc1ccc(S(N)(=O)=O)cc1)C1CC(=O)N(c2ccccc2)C1=O (stereo not given),3,3,-1,-1,-3,/,/
COCCOc1ccc(C(F)(F)F)cc1NC(=O)CN1C(=O)NC(C)(c2ccc3c(c2)OCO3)C1=O (stereo not given),12*,18,0,30,-8,19,12*
COc1cccc(NC(=O)c2ccccc2-c2nc(-c3cccc(C)c3)no2)c1,9.6*,25*,0,28,-9,26*,15*
CC1(c2ccc(Cl)cc2)NC(=O)N(CC(=O)Nc2ccc(N3CCCCC3)cc2)C1=O (stereo not given),-1,0,0,0,-1,/,/
COC(=O)[C@H](Cc1ccccc1)N1Cc2ccccc2Oc2cc(Br)ccc2S1(=O)=O,8,15,0,/,/,/,/
COc1ccc(C2CC(=O)C(c3cc(OC)c(OC)c(OC)c3)=CN2Cc2ccccc2)cc1 (stereo not given),-2,-2,-1,/,/,/,/
NNC(=O)C(=O)/C=C1\NC2(CCCC2)Cc2ccccc21,2,6,-1,-4,-1,/,/
COc1ccccc1/C=C/C1C(C(=O)OCC(C)C)=C(C)N=C2SCCC(=O)N21 (stereo not given),11*,15,-1,21,1,20,12*
COc1ccc(S(=O)(=O)Nc2ccc3ccccc3c2)cc1C,10*,19,-1,29,1,29*,18*
COC(=O)C1CN(Cc2cn(CCOC(C)=O)nn2)CCS(=O)(=O)N1Cc1ccc(F)cc1 (stereo not given),0,6,0,/,/,/,/
COc1ccc(C2(C)NC(=O)N(CC(=O)Nc3ccc4c(c3)OCO4)C2=O)cc1OC (stereo not given),11*,12,-1,-7,-2,13,9.0*
CCOC(=O)Cc1csc(NC(=O)c2cc(C)c(C)s2)n1,11*,-10,0,1,-1,5,8.9*
c1ccc(-c2nnc3ccc(N4CCCC4)nn23)cc1,-7,-8,0,-4,-1,/,/
Cc1ccc(NC(=O)c2cc(S(=O)(=O)NCCC3=CCCCC3)ccc2F)cc1,14*,23*,0,30,14*,34*,18*
COCc1cc(N2CCNC[C@H]2C)ccc1N1CCN(Cc2ccccc2)[C@@H](C)C1,-4,-18,0,/,/,/,/
Cc1ccc(C2C3=C(CC(C)(C)CC3=O)N=C3c4ccccc4C(=O)C32)cc1 (stereo not given),8.7*,3,1,15,-6,-16,3
Nc1[nH]c(C(=O)c2ccc(Br)cc2)c(-c2ccccn2)c1C(=O)NCCc1c[nH]c2ccccc12,8.8*,17,0,/,/,15,12*
COC(=O)[C@]12C[C@H](CC(=O)NCc3cccc(C(F)(F)F)c3)C(=O)N(Cc3ccccc3)C1=C[C@H](C(C)(C)C)O[C@@H]2C,6,11,0,/,/,/,/
SMILES,ADAM17 inh,ADAM10 inh,KLK7 zymogen act,FAS TE block,NR3A LBD binder,ADAM10 ctr,ADAM17 confirm
CC(C)(C)[C@@H]1COC(=O)[C@H](Cc2ccc(F)cc2)CC/C=C\C[C@H](CC(=O)N(CCO)Cc2ccccc2)C(=O)N1,11*,14,0,-2,-3,7,5
Cc1ccc(CN(C)C(=O)CN2C(=O)NC(c3ccccc3)(c3ccccc3)C2=O)c(C)c1,9.1*,8,0,30,4,31*,13*
Nc1ccn([C@@H]2O[C@H](C(=O)N[C@H](Cc3ccccc3)C(=O)N3CCSC3)[C@@H](O)[C@H]2O)c(=O)n1,-5,-11,0,/,/,/,/
C=CC[C@H](CC(=O)N(CCO)Cc1ccccc1)C(=O)NC[C@H](OC(=O)[C@@H](CC=C)Cc1ccc(F)cc1)c1ccccc1,-3,0,1,18,1,/,/
COc1ccc(N2C[C@H](C)[C@@H](CC(=O)Nc3ccccc3)C2=O)cc1,-2,-6,-1,-6,/,/,/
CCN1/C(=C\C=C(C(C)=O)C(C)=O)Sc2ccccc21,10*,12,0,-32,1,18,9.1*
CCOC(=O)C1=C(O)/C(=C\c2sccc2C)N=C1C,3,12,0,-5,1,/,/
O=C1N[C@@H](Cc2c[nH]c3ccccc23)COC(=O)[C@@H](Cc2ccc(F)cc2)CC/C=C/C[C@@H]1CC(=O)N(CCO)Cc1ccccc1,10*,18,0,26,0,59*,28*
COc1ccc(C)cc1S(=O)(=O)N(CC(=O)Nc1ccc2c(c1)OCCO2)Cc1ccccc1,/,/,/,20,-9,/,/
Cc1ccc(S(=O)(=O)N2CCCc3nc(C)c(C)cc32)cc1,-2,1,0,/,/,/,/
CCN(CC)S(=O)(=O)c1cc(C(=O)OCC(=O)Nc2c(F)cccc2F)ccc1F,2,3,0,3,-2,/,/
Cc1cc(O)cc(=O)n1-c1cccc(Br)c1,3,-3,0,/,/,/,/
COC(=O)N/N=C/c1cc([N+](=O)[O-])cc(Br)c1O,11*,18,0,-6,-14,6,4

# Source: PubChem BioAssay
